# Screening data as filed in PubChem.
# Measles CPE = protection of cells from measles virus | Measles virus-infected cells, CPE protection, absorbance | protection (pct of control), % at 4 µM | 140,000 tested, 1.5% active; in the data active means protection mostly above about 24%, no sharp cut-off; inactive means mostly below about 26%
# CYP2C9 act = CYP2C9 (human) activation | P11712 | 96,000 tested, 1.4% active | activation factor at 5 µM | recombinant CYP2C9, luciferin-H conversion, luminescence; hits give high values; factor 1 = untreated enzyme, 0 = blocked;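 active means activation factor of 2 or more for CYP2C9 at a 5 µM dose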;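 further: 0 = sulfaphenazole-blocked wells and 1 = vehicle-only wells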
# Target sequence (P11712 whole entry, looked up): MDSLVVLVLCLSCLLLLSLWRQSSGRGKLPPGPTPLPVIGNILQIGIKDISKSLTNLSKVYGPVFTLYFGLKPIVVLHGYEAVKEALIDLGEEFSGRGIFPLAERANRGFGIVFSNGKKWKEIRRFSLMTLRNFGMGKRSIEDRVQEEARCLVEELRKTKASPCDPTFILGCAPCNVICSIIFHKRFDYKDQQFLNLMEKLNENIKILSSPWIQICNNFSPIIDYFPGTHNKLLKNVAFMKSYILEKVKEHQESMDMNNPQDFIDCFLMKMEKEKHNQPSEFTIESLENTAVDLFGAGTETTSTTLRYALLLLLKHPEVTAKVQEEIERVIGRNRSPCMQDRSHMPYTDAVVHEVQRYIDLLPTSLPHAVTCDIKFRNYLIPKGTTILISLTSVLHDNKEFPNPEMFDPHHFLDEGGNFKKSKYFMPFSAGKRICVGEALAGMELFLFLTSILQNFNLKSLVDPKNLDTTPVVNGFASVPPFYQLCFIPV
# CYP2C9 inhib = inhibitors of human CYP2C9; P11712; CYP2C9 Supersomes, luciferin-H conversion, luminescence; inhibition, % at 5 µM; 96,000 tested, 20% active;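 active means blocking of liver enzyme CYP2C9 beyond about 50% at 5 µM, limit read from the data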
# CYP2C19 activ = increases human CYP2C19 enzyme activity; activation factor at 5 µM; AID 1025; recombinant CYP2C19, luciferin-H EGE luminescence; hits give high values; 0 = fully inhibited enzyme, 1 = untreated enzyme; 96,000 tested, under 10 active; P33261;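 active means activation factor of at least 2 at 5 µM in the primary screen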;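 further: 0 = wells with 2.5 mM tranylcypromine and 1 = vehicle-only wells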
# CYP2C19 inhib = human CYP2C19 inhibition | AID 778 | 96,000 tested, 21% active | inhibition, % at 5 µM | CYP2C19 Supersomes, luciferin-H EGE luminescence, 30 min;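 active means CYP2C19 inhibition above a set limit at 5 µM in the primary screen, cut at about 50% in these data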;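 further: plate controls were negative control wells for no effect and 2.5 mM tranylcypromine positive control for full effect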
# Starred values were filed as active, the others as inactive; · = not tested or not shown. Most compounds without a hit are left out; they make up all but 22% or so of the library.
SMILES,Measles CPE,CYP2C9 act,CYP2C9 inhib,CYP2C19 activ,CYP2C19 inhib
Cc1ccc(C2NC(=O)NC3=C2CCc2ccccc23)cc1 (stereo not drawn),4,0.7,33,0.1,95*
COc1ccc(NC(=O)Cn2cccc2)cc1Cl,41*,1,2,0.7,28
COc1cccc(-c2nc(CS(=O)CC(=O)NCc3ccccc3)c(C)o2)c1 (stereo not drawn),11,0.4,58*,0.5,54*
COc1cc(/C=C/c2nc(-c3ccccc3O)n[nH]2)cc(OC)c1OC,7,·,·,·,·
CCOc1ccc2nc(NC(NC(C)=O)(C(=O)OC)C(F)(F)F)sc2c1 (stereo not drawn),9,0.9,6,0.4,58*
CN(CC(=O)O)S(=O)(=O)c1cc(Cl)ccc1Cl,5,1,-1,0.9,6
CC1=C(OC(=O)c2ccc(Br)cc2)C(C)(C)C(c2ccccc2)OC1=O (stereo not drawn),2,0,97*,0,98*
Cn1c(-c2ccc(F)cc2)cnc1NCc1ccc(F)cc1,5,0.7,28,0.3,69*
CCCCn1nnnc1NCc1cc(OC)c(OC)cc1OC,17,0.7,32,0.4,61*
CC1=C(C(=O)Nc2ccccc2)C(c2ccco2)C(C#N)=C(SCC(=O)Nc2cccc(C)c2C)N1 (stereo not drawn),3,0.3,72*,0.3,72*
CCc1nnc(NS(=O)(=O)c2ccc(N/C=C\C(=O)c3ccc(C)cc3)cc2)s1,19,0.1,88*,0.9,10
Brc1c(CSc2nc3ccccc3s2)nc2ncccn12,28,·,·,·,·
Cc1cccc(C(CC(=O)O)n2cccc2)c1 (stereo not drawn),13,0.2,76*,0.9,6
NC(=O)c1ccc(NC(=O)COC(=O)CCCN2C(=O)c3cccc4cccc(c34)C2=O)cc1,8,·,·,·,·
O=C(C(c1ccccc1)c1ccccc1)N1CCCc2ccccc21,21,·,·,·,·
S=C(NC1CCCCC1)c1ccc2c(c1)OCO2,5,1,-2,0.2,83*
COc1ccccc1NC(=O)CSc1ccc2nnc(-c3cccnc3)n2n1,8,·,·,·,·
CCOC(=O)C1C(=O)OC(C)(C)C1C(C)C(=O)c1ccc(OC)cc1 (stereo not drawn),23,0.9,5,0.9,6
CCN(CCCNC(=O)CCCn1c(=O)[nH]c2ccccc2c1=O)c1cccc(C)c1,41,0.4,62*,0.5,48
O=C1Cn2c(nc3ccccc32)N1c1cccc(C(F)(F)F)c1,23,0.7,31,0.4,59*
Oc1ccc2oc3c(c2c1/C=N/n1cnnc1)CCCC3,5,0.4,63*,0.5,48
CC(C)CCNC(=O)NC(=O)COC(=O)c1cc(S(=O)(=O)N2CCOCC2)ccc1N1CCCCC1,10,0.9,9,0.9,10
CCOc1ccccc1CN1C(=O)NC(C)(c2ccccc2)C1=O (stereo not drawn),9,1.1,-12,0.1,94*
O=c1[nH]c2ccc(S(=O)(=O)N3CCC(Cc4ccccc4)CC3)cc2o1,5,1.9,-88,1,2
COC(=O)C1C(=O)c2c([nH]c(C(=O)OCC3CCCO3)c2C)CC1C (stereo not drawn),4,0.5,54*,0.9,12
SMILES,Measles CPE,CYP2C9 act,CYP2C9 inhib,CYP2C19 activ,CYP2C19 inhib
COc1ccc(-c2cc(C(F)(F)F)n3ncc(C(=O)NCc4ccco4)c3n2)cc1,4,0.5,54*,0.5,51*
O=C(NC1CCCCC1)C1CCCN(c2nnnn2-c2ccccc2)C1 (stereo not drawn),4,0.6,38,0.5,55*
CCc1c(C)n2nc(C)cc2[nH]c1=O,2,1.3,-33,1.2,-21
Cc1c(Cl)cccc1NC(=O)CSCC(N)=O,15,1.2,-24,1.1,-13
O=C(O)c1ccc(COc2ccc(/C=N/NC(=O)c3cccs3)cc2)cc1,37,0.9,8,1,-2
COc1ccc(NC(=O)C(C)Oc2ccc(/C(C)=N\O)cc2)cc1 (stereo not drawn),14,0.3,66*,0.2,81*
Cn1cccc1C(=O)NC(=O)CSc1cccc[n+]1[O-],16,0.9,7,0.9,14
O=S(=O)(/C=C/c1ccccc1)Nc1ccc2c(c1)OCO2,25,0.1,87*,0,100*
CCOC(=O)C1=C(C)NC(=O)NC1c1cccc(O)c1 (stereo not drawn),5,0.9,6,1,3
COc1ccc(N2CCN(S(=O)(=O)c3cccc4cccnc34)CC2)cc1,13,2.6*,-155,0.2,82*
CCN1CCN(S(=O)(=O)c2ccc3c(c2)OCCO3)CC1,1,1.1,-6,0.8,17
CCn1nc(C)c(NS(=O)(=O)c2ccc(C)cc2)c1C,6,·,·,·,·
CCOc1ccc(Oc2c(/C=N/NC(C)=O)c(C)nn2-c2ccccc2)cc1,4,·,·,·,·
